Measured values reported in PubChem BioAssay (NCI).
Compounds without any hit were thinned out: in the full panel of roughly 83,000, 20% have a hit.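 Compound tested at a single concentration for 48 hours in 96-well plates; a percent growth value below 10 was scored as active.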 The source made the active and inactive calls.

The compounds below were run on MDA-MB-468 breast (assay: NCI-60 one-dose screen, 48 h (100 = growth as untreated, 0 = no growth, -100 = all killed)). Details: 10 µM unless noted.
`COc1ccc(-c2nn(-c3cccc(Cl)c3)cc2-c2nc(N)[nH]c(=O)c2C#N)cc1` was tested, and the growth was 73.9% (inactive). `Cc1ccc[n+](CCC(N)=O)c1` was tested, and the growth was 108% (inactive). With `COc1cc2cc(NCc3ccncc3)nc(C)c2cc1OC` the growth was 87.7% (inactive). `Nc1cc(-c2c[nH]c3ccc(Br)cc23)nc2cc(-c3c[nH]c4ccc(Br)cc34)nn12` was tested, and the growth was -4.03% (active). `CCCC#CCN(CC)CC` was tested, and the growth was 99.1% (inactive). `CCc1ccc(NC(=O)N[C@@H](Cc2cccc(F)c2)C(=O)N[C@@H]2C(=O)N3CCC[C@H]3C(=O)N3CCCC[C@H]3C(=O)N[C@@H](C)C(=O)N3C[C@H](C)C[C@H]3C(=O)O[C@H]2C)c(F)c1` was tested, and the growth was -18.2% (active). For `CNCCCNc1ccnc2cc(Cl)ccc12`, the growth was -85% (active). In the case of `CN(C)c1ccc(N)c2ccccc12`, the growth is reported as 57.8% (inactive). For `COc1ccc(C(=O)C(Br)C(Br)C(=O)O)cc1` (stereo unspecified), the growth was 93% (inactive). With `CCOC(=O)c1c(C)nc2ccccc2c1/C=C/c1ccc(OC)cc1` the growth was 20.6% (inactive). For `COc1cc(C(=O)/C=C/c2cn(-c3ccccc3)nc2-c2cccc(Nc3ccnc4cc(Cl)ccc34)c2)cc(OC)c1OC`, the growth was 71.7% (inactive). For `COc1cc(-c2nn(C)nc2-c2cc3ccccc3s2)cc(OC)c1OC`, the growth was 39.8% (inactive). For `CCCCC[C@H]1C/C=C2/C(=O)C(Cl)=C[C@@H]2C/C=C\CCCC(=O)O1`, the growth was -26.7% (active). For `CC(=NCc1ccccc1)c1ccc(O)cc1O`, the growth was 118% (inactive). With `Cc1c2ccncc2c(C)c2c1c1cc(CO)ccc1n2C` the growth was -46.1% (active). For `CC(=O)/C(=C/c1ccccc1)C(=O)CC(C)C`, the growth was 93.7% (inactive). `Clc1nc(Cl)c2ncn(CC3(Cn4cnc5c(Cl)nc(Cl)nc54)COC3)c2n1` was tested, and the growth was -60.7% (active). `CCOC(=O)n1ccn(C)c1=S` was tested, and the growth was 103% (inactive). For `C=C(C)[C@@H]1CC[C@]2(COP(=O)(OCC)OCC)CC[C@]3(C)[C@H](CC[C@@H]4[C@@]5(C)CC[C@H](OP(=O)(OCC)OCC)C(C)(C)[C@@H]5CC[C@]43C)[C@@H]12`, the growth was 22.1% (inactive). In the case of `NC(=S)CN1CCOCC1`, the growth is reported as 104% (inactive). With `Cc1cc(-c2cc(O)ccc2Cl)cc2nnc(Nc3ccc(OCCN4CCCC4)cc3)nc12` the growth was -69.4% (active). For `O=C(Nc1ccc(F)cc1)c1cc2cc(Nc3nc(-c4ccccc4)nc4ccccc34)ccc2oc1=O`, the growth was 111% (inactive). With `COc1cc(-c2n/c(=C\c3c(O)[nH]c4ccc(Cl)cc34)cc3c2=Nc2ccccc2-3)cc(OC)c1OC` the growth was 30.5% (inactive). `CC(=O)[C@H]1CCC/C=C/[C@@H]2C[C@H](O)C[C@H]2[C@H](O)/C=C/C(=O)O1` was tested, and the growth was -34.9% (active). For `N/C(=N\N=C\c1ccc2c(c1)OCO2)N/N=C\c1ccc2c(c1)OCO2`, the growth was 98.9% (inactive). `O=C(Oc1ccccc1)C(Br)C(Br)c1ccccc1` (stereo unspecified) was tested, and the growth was 56.7% (inactive).
